Measurements as given in PubChem BioAssay AID493073 (Broad Institute, 2011).
Hit rate of the full screen: of about 1,200 compounds, about 810 (68%) were called active. The rule behind the calls is not given here. So high a share suggests a set chosen from earlier hits. The list is a sample of the results. Measured potencies and affinities stand elsewhere.

test: TRPM1 promoter luciferase signal decrease, dose response, MITF inhibitor project, cell-based, SK-MEL-5, cherry-picked, set 3 (AID 493073); details: SK-MEL-5 TRPM1 promoter luciferase, 24 h; series mostly up to 35 µM

outcome, inactive:
Cc1ccc(/C=c2/sc3n(c2=O)CCCN=3)o1
Cc1ccc2oc(=O)n(CCCOc3ccccc3)c2c1
CCCCOc1ccc(-c2ncc([N+](=O)[O-])cn2)cc1
CN(CC(=O)N1CCCCCC1)S(=O)(=O)c1ccccc1
CC1CCN(C(=O)c2cc3ccccc3o2)CC1
Nc1nnc(/C=C/c2ccccc2Cl)s1
CC(=O)c1c(C)[nH]c(C(=O)Nc2ccc(C)c(C)c2)c1C
CC(C)(C)OC(=O)N1CCN(C(=O)c2nc[nH]c2C(=O)N2CCN(c3ccccc3)CC2)CC1
NC(=O)c1ccccc1NC(=O)/C=C/c1cccc(Cl)c1
O=C1N=C(N2CCOCC2)S/C1=C\C=C/c1ccccc1
C=CCN1C(=O)S/C(=C\c2ccc(N3CCOCC3)cc2C)C1=O
O=Cc1ccc(N2Cc3ccccc3C2)cc1
Cc1cc(Cl)ccc1OCCCC(=O)N1CCOCC1
CC(C)(C)N=Cc1cc(-c2ccccc2)sc1O
CCOC(=O)c1cnc2c(ccc3ccccc32)c1N
COCC(C)Nc1ncnc2c1cnn2-c1ccc(Cl)cc1 (stereo not drawn)
c1ccc(-n2ncc3c(NCc4cccs4)ncnc32)cc1
CCCCN=C(C)c1c(O)c2ccccc2oc1=O
COc1ccccc1-c1nnc(-c2ccc(C)cc2)o1
COc1ccccc1-c1nc(-c2ccc(C)nc2OC)no1
CCCCOC(=O)c1[nH]c(C)c(C(=O)OC)c1C
CCOC(=O)c1cc2sccc2n1CC(=O)N1c2ccccc2CC1C (stereo not drawn)
CCN(C(=O)c1ccco1)c1nc(-c2ccc(OC)cc2)cs1
CS(=O)(=O)c1ccc2nc(NC(=O)c3ccccc3Br)sc2c1
Cc1ccc(-c2noc(CN3CCCCC3)n2)cc1
CCCCOc1ccc(-c2nnn(C(C)(C)C(=O)OC)n2)cc1
COc1ccc(/C=N/N=C2/SCC(=O)N2Cc2ccccc2)cc1
O=[N+]([O-])c1ccccc1OCCCOc1cccc2cccnc12
C=CCOc1ccc(/C=C/C(C)=N\O)cc1
O=C(CSc1ccccn1)c1ccc2c(c1)OCO2
COc1ccc(C(=O)/C=C(\C)Nc2ccc3c(c2)OCO3)cc1
CCOC(=O)C1(Cc2cccc(OC)c2)CCCN(C(=O)CSC)C1 (stereo not drawn)
N#Cc1nc(/C=C/c2ccccc2)oc1NCCCN1CCOCC1
Cc1cc(C(=O)Nc2ccc([N+](=O)[O-])cn2)cs1
Cc1cc(O)ccc1Nc1nc(-c2cccnc2)cs1
CC(=O)c1cccc(Nc2nc(-c3cccnc3)cs2)c1
C/C(=N/N=C(/C)c1cccs1)c1cccs1
Cc1nn(C)cc1/C=C/C(=O)c1cccs1
Cc1nc2cc(NC(=O)Nc3cccc([N+](=O)[O-])c3)ccc2n1C
C/C(=N/Nc1nc(C)c(C)s1)c1cccc([N+](=O)[O-])c1
CCCN1C(=O)c2ccc(C(=O)Nc3cc(C)ccc3O)cc2C1=O
CC1Cc2cc(-c3csc(N)n3)ccc2O1 (stereo not drawn)
COc1ccc(Nc2oc(-c3ccc(OC)cc3)nc2C#N)cc1
O=C1c2ccccc2CN1c1ccccc1
CC(=O)Nc1ccc2c(c1)ncn2-c1ccccc1
N#Cc1cnc2sc3ccccc3n2c1=N
CC1(C)CC(=O)c2cnc(N3CCc4ccccc43)nc2C1
O=C(NCCSc1ccccc1)c1ccccc1F
COc1ccc(-c2cc(-c3ccccc3O)[nH]n2)cc1OC
COc1ccc(-c2nc3n(c2C)Cc2ccccc2-3)cc1
COc1ccc(C(=O)Nc2nc3ccc(OC)cc3s2)cc1
CCCOc1ccc(C(=O)Nc2ccc3c(c2)OCCO3)cc1
CCOC(=O)c1ccc(NC(=O)c2ccnn2C)cc1
Cc1ccc(NC(=O)c2ccc(OCC3CCCO3)cc2)c(C)c1 (stereo not drawn)
CCOC(=O)c1ccc(NC(=O)CC2SCCNC2=O)cc1 (stereo not drawn)
COc1cc(/C=N/N=C(N)N)ccc1OCc1ccc(Cl)cc1
Cc1ccc2nc(-c3ccncc3)[nH]c2c1
CC(=O)N/C(N)=N/c1nc(=O)c2ccccc2s1
CCOc1ccc(N(CC(=O)Nc2ccc(OC)cc2)S(C)(=O)=O)cc1
COc1ccc(/C=N/NC(=O)Cc2cccs2)cc1
COc1ccc(NC(=O)c2scc(S(=O)(=O)C(C)C)c2N)cc1
CCSc1nc2c(cnn2-c2ccccc2)c(=O)n1N
Nc1c(-c2ccc(Cl)cc2)nnn1-c1ccccc1
CCn1nccc1C(=O)Nc1ccc(C)c(C)c1
O=C(CCNc1ccccc1)c1ccc2c(c1)OCO2
O=C(Cn1cnc2ccccc2c1=O)Nc1ccc2c(c1)OCCO2
Cc1cccc(N(O)C(=O)Nc2cccc(Cl)c2)c1
O=C(Nc1ccc(F)c(Cl)c1)c1ccc2c(c1)OCO2
C=CCn1cccc(C(=O)Nc2ccc(C)c(Cl)c2)c1=O
CC(O)CNC(=O)C1CCN(Cc2ccc(OCc3ccccc3)cc2)CC1 (stereo not drawn)
Nc1nc2ccccc2n1/N=C/c1ccc(-c2ccccc2)o1
Cc1c(/C=C/C(=O)c2ccc(Cl)s2)cnn1C
CCCCOC(=O)Nc1ccc2c(C)cc(=O)oc2c1
Cc1ccc(NC(=O)c2cc(-c3cccs3)on2)cc1
Cc1cc(C)c2sc(N(CCCN(C)C)C(=O)COc3ccc(Cl)cc3)nc2c1
Cc1ccc2nc(N(CCCN(C)C)C(=O)c3ccc4c(c3)CCCC4)sc2c1
CC(=O)N/C(N)=N/c1nc2cc(C)ccc2o1
CCOC(=O)c1cn2nc(Oc3ccccc3)ccc2n1
Cc1cn(CCC(=O)Nc2ccccc2N2CCOCC2)c2ccccc12
Clc1c(-c2ccccc2)nc2ccccn12
CCOC(=O)CSc1nc2cc(OCC)ccc2cc1C#N
C=CCNC(=O)Cn1nnc(-c2ccc(-c3ccc(OC)cc3)cc2)n1
O=C(Cn1cnc2c(oc3ccccc32)c1=O)c1ccccc1
c1ccc(Cc2cc(-c3ccccc3)on2)cc1
O=[N+]([O-])c1c(NCCCO)cc(Sc2ccc(Cl)cc2)c2nonc12
CC1CC2(C)Oc3ccccc3CC2C(C)C1CNCCCN(C)C (stereo not drawn)
Cc1cc(C)c2c(N)c(C(=O)N/N=C/c3cccnc3)sc2n1
O=[N+]([O-])c1cccc(/C=N/Nc2ncc(Br)cn2)c1
Cc1ccc(NC(=O)c2cc3cccc([N+](=O)[O-])c3[nH]2)cc1
O=C(CC(=O)c1ccccc1)Nc1ccccn1
N/C(CS(=O)(=O)c1ccccn1)=N\OC(=O)c1ccccc1Cl
COC(=O)[C@@H](C)NC(=O)c1ccc2oc(CCc3ccccc3)nc2c1
COc1ccc(NC(=O)c2cc3ccccc3[nH]2)cc1
